Laboratory results as given in PubChem BioAssay (Tox21).
Records with an inconclusive call do not appear. Calls of active or inactive are those of the source. Unless noted, calls come from the whole dose curve.

Assays:
[1] = Nuclear factor erythroid 2-related factor 2/antioxidant responsive element (Nrf2/ARE) small molecule agonists: qHTS cell viability counter screen in human keratinocytes (AID 1919968; active = well fitted curve in the direction sought with a large enough effect in the repeat runs; an effect the other way counts as inactive or inconclusive; note: nearly all actives have a fitted effect of over 55% in size)
Summary of the method: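 KeratinoSens cells (HaCaT keratinocytes stably carrying an ARE-luciferase reporter) were seeded at 1,500 cells/well and rested 5 h at 37 C/5% CO2. They were then exposed to compounds in DMSO for 23 h. Viability was read by CellTiter-Fluor fluorescence after 1 h.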

[2] = Nuclear factor erythroid 2-related factor 2/antioxidant responsive element (Nrf2/ARE) small molecule agonists: luciferase reporter gene qHTS assay in human keratinocytes (AID 1919969); note: nearly all actives have a fitted effect of over 35% in size
[3] = biological target: Gonadotropin-releasing hormone receptor (Homo sapiens) (UniProt P30968); experiment: Human gonadotropin-releasing hormone receptor (GnRHR) small molecule agonists, calcium flux assay in GnRHR-HEK293 cells (AID 1920063); note: nearly all actives have a fitted effect of over 35% in size
Sequence of Gonadotropin-releasing hormone receptor (Homo sapiens) (P30968 whole entry, looked up): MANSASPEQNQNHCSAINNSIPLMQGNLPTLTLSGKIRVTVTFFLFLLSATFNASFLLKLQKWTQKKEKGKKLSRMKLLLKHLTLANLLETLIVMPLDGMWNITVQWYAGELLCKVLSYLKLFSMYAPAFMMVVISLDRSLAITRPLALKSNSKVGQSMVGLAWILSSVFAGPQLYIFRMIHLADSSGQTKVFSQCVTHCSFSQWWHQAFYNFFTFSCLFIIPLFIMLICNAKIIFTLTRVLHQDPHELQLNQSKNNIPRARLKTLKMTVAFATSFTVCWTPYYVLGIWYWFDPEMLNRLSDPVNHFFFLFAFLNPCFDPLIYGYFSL
Summary of the method: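 HEK293 cells stably expressing human GnRHR were plated 18 h at 37 °C, loaded with calcium dye 1 h at 37 °C, then given compound in agonist mode; fluorescence (Ex/Em 480/540) read kinetically for 3 min at 1 s intervals.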

[4] = biological target: KiSS-1 receptor (Homo sapiens) (UniProt Q969F8); experiment: Human kisspeptin (KISS1R) small molecule agonists, calcium flux assay in KISS1R-HEK293 cells (AID 1920064; active = well fitted curve in the direction sought with a large enough effect in the repeat runs; an effect the other way counts as inactive or inconclusive)
Sequence of KiSS-1 receptor (Homo sapiens) (Q969F8 whole entry, looked up): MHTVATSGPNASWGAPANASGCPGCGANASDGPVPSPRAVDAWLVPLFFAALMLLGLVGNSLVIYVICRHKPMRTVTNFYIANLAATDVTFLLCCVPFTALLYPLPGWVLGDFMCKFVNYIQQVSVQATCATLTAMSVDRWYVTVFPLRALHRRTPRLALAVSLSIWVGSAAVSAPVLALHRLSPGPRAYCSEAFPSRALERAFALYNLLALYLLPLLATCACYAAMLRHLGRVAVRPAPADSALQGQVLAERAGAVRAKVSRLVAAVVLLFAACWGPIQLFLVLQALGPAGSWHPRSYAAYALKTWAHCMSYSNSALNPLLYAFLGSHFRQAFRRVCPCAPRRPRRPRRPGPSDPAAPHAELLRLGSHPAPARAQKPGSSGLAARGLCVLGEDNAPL
Summary of the method: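 HEK293 cells stably expressing human KISS1R were plated 18 h at 37 °C, loaded with calcium dye for 1 h at 37 °C, then given compound by pin tool. Fluorescence (Ex/Em 480/540) was read kinetically for 3 min.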

[5] = G protein-coupled receptor (GPCR) small molecule agonists, calcium flux assay: HEK293 wild type cell line counter screen (AID 1920065)
Summary of the method: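 Cells were plated and cultured 18 h at 37 C/5% CO2, then loaded with calcium dye for 1 h at 37 C. Compounds in DMSO were pin-transferred in agonist mode, and fluorescence (Ex/Em 480/540) was read kinetically for 3 min at 1 s intervals.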

[6] = p53 small molecule agonists, cell-based qHTS assay with human liver microsomes (AID 1963577)
Summary of the method: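 Cells carrying a p53-responsive bla reporter were rested 5 h (37 C, 5% CO2) before compound transfer. Human liver microsomes plus NADPH, 0.5 mg/mL final apiece, supplied metabolism during the 16 h 37 C exposure.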

[7] = p53 small molecule agonists, cell-based qHTS assay with rat liver microsomes (AID 1963578)
Summary of the method: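 Fluorescence from a beta-lactamase reporter under a p53 response element was measured after cells had been incubated 16 h at 37 C with test compound and rat liver microsomes plus NADPH (0.5 mg/mL final each).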

[8] = p53 small molecule agonists, cell-based qHTS assay with human liver microsomes: qHTS cell viability counter screen (AID 1963579); note: nearly all actives have a fitted effect of over 45% in size
Summary of the method: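 Seed p53RE-bla cells at 4,000 per well; incubate 5 h at 37 C; add compound, human liver microsomes and NADPH; incubate 16 h at 37 C; add CellTiter-Glo; after 30 min at room temperature, read luminescence.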

[9] = p53 small molecule agonists, cell-based qHTS assay with rat liver microsomes: qHTS cell viability counter screen (AID 1963580); note: nearly all actives have a fitted effect of over 45% in size
Summary of the method: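 p53RE-bla HCT-116 cells (4,000/well) rested 5 h at 37 C, then given Tox21 compounds in DMSO with rat liver microsomes (0.5 mg/mL final) plus NADPH (0.5 mg/mL final) for 16 h at 37 C. Viability read by CellTiter-Glo luminescence after 30 min at room temperature.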

[10] = p53 small molecule agonists, cell-based qHTS assay: qHTS cell viability counter screen (AID 1963581); note: nearly all actives have a fitted effect of over 45% in size
Summary of the method: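 p53RE-bla HCT-116 cells were exposed to compounds for 16 h at 37 C; after the beta-lactamase FRET read in the same wells, CellTiter-Glo was added and luminescence (intracellular ATP) read after 30 min at room temperature.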

[11] = p53 small molecule agonists, cell-based qHTS assay (AID 1963582; active = well fitted activation curve with a large enough effect in the signal ratio in the repeat runs, not every such curve was filed as active; the % refers to the signal ratio)
Summary of the method: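 p53RE-bla beta-lactamase reporter cells rested 5 h at 37 C/5% CO2, then received compounds in DMSO by pin transfer and were incubated 16 h at 37 C. LiveBLAzer B/G FRET substrate was loaded for 2 h at room temperature before fluorescence reading.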

[12] = biological target: 5-hydroxytryptamine receptor 2A (Homo sapiens) (UniProt P28223); experiment: 5-hydroxytryptamine receptor 2A (HTR2A) small molecule antagonists, cell-based qHTS assay (AID 1963586); note: nearly all actives have a fitted effect of over 45% in size
Sequence of 5-hydroxytryptamine receptor 2A (Homo sapiens) (P28223 whole entry, looked up): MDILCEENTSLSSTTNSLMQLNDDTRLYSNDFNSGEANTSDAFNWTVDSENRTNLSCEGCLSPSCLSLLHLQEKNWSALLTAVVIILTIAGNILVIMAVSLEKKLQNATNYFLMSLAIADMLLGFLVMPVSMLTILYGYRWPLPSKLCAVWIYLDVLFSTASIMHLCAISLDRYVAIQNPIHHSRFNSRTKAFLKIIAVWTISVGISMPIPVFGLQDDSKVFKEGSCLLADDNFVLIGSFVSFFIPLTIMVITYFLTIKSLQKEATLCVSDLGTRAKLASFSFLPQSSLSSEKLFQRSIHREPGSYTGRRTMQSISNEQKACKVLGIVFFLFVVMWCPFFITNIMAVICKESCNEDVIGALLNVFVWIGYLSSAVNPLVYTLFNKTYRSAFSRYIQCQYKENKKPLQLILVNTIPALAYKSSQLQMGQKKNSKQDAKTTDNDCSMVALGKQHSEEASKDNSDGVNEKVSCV
Summary of the method: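 Antagonist-mode intracellular calcium assay: DOI (4 nM) added after 5 min compound pre-incubation at room temperature to dye-loaded HTR2A-CHO cells. Fluorescence followed for 3 min, sampled every second.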

[13] = biological target: 5-hydroxytryptamine receptor 2A (Homo sapiens) (UniProt P28223); experiment: 5-hydroxytryptamine receptor 2A (HTR2A) small molecule agonists, cell-based qHTS assay (AID 1963587); note: nearly all actives have a fitted effect of over 30% in size
Summary of the method: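 HTR2A-CHO cells, plated 18 h at 37 C/5% CO2, dye-loaded 1 h at 37 C; compounds in DMSO added by pin tool (agonist mode). Intracellular calcium flux read as kinetic fluorescence on FDSS over 2 min at 1 s intervals.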

[14] = biological target: Muscarinic acetylcholine receptor M1 (Homo sapiens) (UniProt P11229); experiment: Cholinergic receptor muscarinic 1 (CHRM1) small molecule antagonists, cell-based qHTS assay (AID 1963588); note: nearly all actives have a fitted effect of over 40% in size
Sequence of Muscarinic acetylcholine receptor M1 (Homo sapiens) (P11229 whole entry, looked up): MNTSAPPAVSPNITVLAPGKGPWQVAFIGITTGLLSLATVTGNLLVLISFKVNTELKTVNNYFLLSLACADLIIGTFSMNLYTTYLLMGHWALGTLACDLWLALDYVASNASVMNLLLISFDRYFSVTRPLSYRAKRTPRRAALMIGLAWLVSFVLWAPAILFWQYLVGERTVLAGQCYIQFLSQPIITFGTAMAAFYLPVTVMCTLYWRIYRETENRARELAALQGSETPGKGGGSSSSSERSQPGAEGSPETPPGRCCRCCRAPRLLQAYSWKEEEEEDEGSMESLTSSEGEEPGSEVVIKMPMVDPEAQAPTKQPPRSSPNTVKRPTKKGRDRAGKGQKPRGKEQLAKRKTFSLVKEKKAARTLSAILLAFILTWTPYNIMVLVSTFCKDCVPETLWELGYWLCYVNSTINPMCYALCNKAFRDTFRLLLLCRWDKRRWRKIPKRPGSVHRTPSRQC
Summary of the method: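 CHRM1-CHO calcium-flux assay, antagonist mode. Cells were seeded 18 h, dye-loaded 1 h at 37 C and given compound for 5 min at RT, then acetylcholine was added at 50nM. FDSS fluorescence was read 3 min; 15 concentrations, three runs.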

[15] = biological target: Muscarinic acetylcholine receptor M1 (Homo sapiens) (UniProt P11229); experiment: Cholinergic receptor muscarinic 1 (CHRM1) small molecule agonists, cell-based qHTS assay (AID 1963589); note: nearly all actives have a fitted effect of over 35% in size
Summary of the method: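 CHO cells stably expressing human CHRM1, seeded 18 h at 37 C/5% CO2, dye-loaded 1 h at 37 C, then given compound in agonist mode; intracellular calcium fluorescence read kinetically at 1 s intervals. Fifteen concentrations, three independent runs.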

[16] = cAMP Responsive Elements (CRE) small molecule agonists, cell-based qHTS assay (AID 1963590)
Summary of the method: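 CRE-bla HEK 293T cells in DMEM with 10% dialyzed FBS, NEAA, pyruvate and 25 mM HEPES were plated 18 h at 37 C/5% CO2, then exposed to compounds in DMSO for 3 h before LiveBLAzer B/G FRET substrate addition.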

[17] = cAMP Responsive Elements (CRE) small molecule antagonists, cell-based qHTS assay (AID 1963591; active = well fitted inhibition curve with a large enough effect in the signal ratio in the repeat runs, not every such curve was filed as active; the % refers to the signal ratio)
Summary of the method: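 CRE-bla HEK293T cells were plated 18 h at 37 °C/5% CO2, pinned with compound in DMSO, then stimulated with NKH477 at 0.25 uM final for 3 h. LiveBLAzer B/G FRET substrate was added and plates incubated 2 h at room temperature.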

[18] = biological target: Beta-2 adrenergic receptor (Homo sapiens) (UniProt P07550); experiment: Adrenergic beta2 receptor (ADRB2) small molecule antagonists, cell-based qHTS assay (AID 1963592); note: series mostly up to about 92 µM; nearly all actives have a fitted effect of over 50% in size
Sequence of Beta-2 adrenergic receptor (Homo sapiens) (P07550 whole entry, looked up): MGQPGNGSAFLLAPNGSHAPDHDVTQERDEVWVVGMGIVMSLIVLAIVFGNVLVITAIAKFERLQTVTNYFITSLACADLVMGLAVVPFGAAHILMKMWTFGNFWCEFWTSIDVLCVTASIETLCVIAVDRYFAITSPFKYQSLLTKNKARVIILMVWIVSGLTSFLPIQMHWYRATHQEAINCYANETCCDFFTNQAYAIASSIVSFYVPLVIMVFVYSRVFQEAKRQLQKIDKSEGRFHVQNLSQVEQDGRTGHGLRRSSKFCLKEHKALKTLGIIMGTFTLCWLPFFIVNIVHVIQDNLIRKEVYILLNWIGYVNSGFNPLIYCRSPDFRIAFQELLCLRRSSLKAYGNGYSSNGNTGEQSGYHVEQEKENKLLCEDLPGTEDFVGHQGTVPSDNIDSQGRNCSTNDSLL
Summary of the method: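 Cells (CHO, stable ADRB2 overexpression) incubated 18-20hr at 37C; compounds added from DMSO; agonist mix (1nM isoproterenol, 100uM IBMX, 25uM Ro-20-1724) added; 0.5hr RT; d2-cAMP and anti-cAMP-cryptate added; 1hr RT; 665/615 nm read.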

[19] = biological target: D(2) dopamine receptor (Homo sapiens) (UniProt P14416); experiment: Dopamine D2 receptor (DRD2) small molecule agonists, cell-based qHTS assay (AID 1963594); note: nearly all actives have a fitted effect of over 35% in size
Sequence of D(2) dopamine receptor (Homo sapiens) (P14416 whole entry, looked up): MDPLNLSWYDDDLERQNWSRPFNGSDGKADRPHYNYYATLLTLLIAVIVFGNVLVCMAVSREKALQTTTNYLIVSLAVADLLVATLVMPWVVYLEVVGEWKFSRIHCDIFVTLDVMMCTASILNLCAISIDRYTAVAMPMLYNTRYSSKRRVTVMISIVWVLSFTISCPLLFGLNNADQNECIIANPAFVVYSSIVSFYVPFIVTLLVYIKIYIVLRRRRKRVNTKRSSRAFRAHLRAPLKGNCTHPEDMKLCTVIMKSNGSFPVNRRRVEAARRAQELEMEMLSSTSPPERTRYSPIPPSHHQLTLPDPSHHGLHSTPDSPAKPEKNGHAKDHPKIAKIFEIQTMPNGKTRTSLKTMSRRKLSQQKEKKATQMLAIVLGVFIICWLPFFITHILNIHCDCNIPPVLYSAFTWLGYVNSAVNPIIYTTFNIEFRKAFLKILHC
Summary of the method: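 HEK293 cells stably expressing DRD2 were cultured 24 h at 37 C, then given Ro20-1724 (0.1 mM final) and compounds for 10 min at room temperature. NKH477 (200nM) was then added for 30 min. cAMP was read by HTRF.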

[20] = biological target: D(2) dopamine receptor (Homo sapiens) (UniProt P14416); experiment: Dopamine D2 receptor (DRD2) small molecule antagonists, cell-based qHTS assay (AID 1963595; active = well fitted inhibition curve with a large enough effect in the signal ratio in the repeat runs, with a control signal flat; the % refers to the signal ratio)
Summary of the method: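 Antagonism was scored as restored cAMP in HEK293-DRD2 cells. These cells were stimulated with 200 nM NKH477 and 12 nM quinpirole for 30 min at room temperature, in the presence of 0.1 mM Ro20-1724.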

Measured: Potency

CC(=O)Oc1ccc(C)cc1
inactive: all assays above

C=CN1CCCC1=O
inactive: all assays above

COCN(COC)c1nc(N(COC)COC)nc(N(COC)COC)n1
inactive: all assays above
